The text below walks through data of PubChem BioAssay.

Assay [1] in a line: blockers of polyQ-driven CASP3 activation – cell-based (AID 1583). The conditions noted are these: polyglutamine-induced caspase-3 activation, cell assay; stronger effect = higher value;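 tested at 10 µM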.
A short description of assay [2]: yeast 75Q aggregation reduction – 75Q-TubU reporter (AID 1593). The conditions noted are these: Yeast 75Q polyglutamine aggregation reporter.
A short description of assay [3]: restoration of touch response, mutant HTT neurons – whole organism, C. elegans mechanosensory neurons, N-terminal huntingtin (AID 1599). The conditions noted are these: C. elegans polyQ-huntingtin mechanosensory neurons, stronger effect = higher value.
The nature of assay [4]: blockers of cytochrome c efflux from mitochondria – biochemical, purified mitochondria (AID 1603).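 Further: mouse liver mitochondria challenged with calcium chloride; signal normalized to the plate average as 100%.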 As to conditions: stronger effect = lower value.
Assay [5] is described as follows: polyglutamine aggregate formation blockers (AID 1604). The conditions noted are these: polyglutamine-induced protein aggregation inhibition assay; stronger effect = higher value; tested at 2.5 µM.
Assay [6] in a line: glutamate transport activators, MN-1 cells, MN-1 cell line (AID 1612).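 Further: tested at 1 µM final; 0% = mean of DMSO vehicle wells on each plate; positive means more glutamate uptake than control and negative means less.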 The conditions noted are these: MN-1 motor neuron cells, stronger effect = higher value.
Assay [7] can be described thus: 75Q-TubH aggregate inhibition, S. cerevisiae, yeast (AID 1616). The conditions noted are these: S. cerevisiae 75Q-TubH polyglutamine aggregation suppression; stronger effect = higher value.
Assay [8] in a line: compounds altering viability of human ES cells (AID 493140; call rule not given here;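 further: cells exposed to compounds for four days before counting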). As to conditions: human embryonic stem cell survival screen; stronger effect = higher value.
Assay [9] is described as follows: modulation of C. elegans fzo-1 (AID 1259413; call rule not given here;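 further: fzo-1 mutant C. elegans worms in liquid wells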). As to conditions: C. elegans fzo-1 modulator screen, mean read-out; stronger effect = higher value.
Assay [10] concerns the target Mitogen-activated protein kinase 7 (Homo sapiens) (UniProt Q13164). The assay is described as follows: Gal4-ERK5 driven luciferase induction – cell-based, HTS, primary screen (AID 1508626;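 active means luciferase signal above three times the same-plate solvent-only control wells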;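 further: luciferase driven by Gal4-ERK5 fusion binding five Gal4 sites before minimal TATA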). The conditions noted are these: HeLa Gal4-ERK5 transactivation, 18 h, at 5 µM, stronger effect = higher value.
Assay [11] is described as follows: galactose survival enhancers in mitochondrial complex I cybrids – cell-based, galactose medium, ATP luminescence, primary screen (AID 1645843;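 active means z-score of at least 1.8 in each of two replicates, scored against plate mean and spread of sample wells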;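 further: positive z means more ATP and so rescue of galactose-driven cybrid death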). The conditions noted are these: complex I mutant cybrid cells, 72 h, stronger effect = higher value.
A further assay concerns R275C/beta1. The assay is described as follows: BK channel mutant inhibitors and activators – cell-based, U2OS BacMam, thallium flux, beta subunits, selectivity assay, profiling panel (AID 1259406).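 Further: initial slope of Thallos dye fluorescence rise after thallium is added; log ratio against the mean of 0.3% DMSO vehicle wells on the same plate.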 The conditions noted are these: U2OS BacMam BK variants, at 30 µM.
In another assay the test system is R275C/beta2Delta. Described as above. The conditions noted are these: U2OS BacMam BK variants, at 30 µM.
For a further assay, the system named is R275C/beta4. Described as above. The conditions noted are these: U2OS BacMam BK variants, at 30 µM.
Another assay relates to R275C/Slo1WT/beta2. The assay is described as above. The conditions noted are these: U2OS BacMam BK variants, at 30 µM.
A short description of assay [12]: signal quenchers or enhancers, Cy5 substrate/SSB – biochemical, NIH Clinical Collection, E. coli SSB, artefact control for HCV NS3 helicase inhibitor project (AID 743268; call rule not given here). The conditions noted are these: Cy5-oligo bound E. coli SSB, fluorescence interference.
The subject of assay [13] is Hepatitis C virus NS3 helicase. Briefly: blockers of NS3h binding to DNA – biochemical, fluorescence polarization, NIH Clinical Collection, primary screen (AID 743270; call rule not given here). As to conditions: NS3 helicase binding to Cy5-dT15 DNA, stronger effect = higher value, concentration not given here. A general note: Fluorescence polarisation rises when a labelled molecule tumbles more slowly, as on binding a larger partner.

Assay [14] deals with Single-stranded DNA-binding protein (Escherichia coli (strain K12)) (UniProt P0AGE0). The assay is described as follows: SSB-ssDNA binding inhibitors – biochemical, fluorescence polarization, NIH Clinical Collection, counter-screen for HCV NS3 helicase inhibitor project (AID 743271; in the data active means inhibition above about 28%). As to conditions: E. coli SSB-DNA binding, stronger effect = higher value, concentration not given here.

Assay [15] can be described thus: compounds distorting NS3 helicase fluorescence signal – biochemical, NIH Clinical Collection, artefact control for HCV NS3 helicase inhibitor project (AID 743272; call rule not given here;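 further: HCV NS3 helicase with a Cy5 labelled single stranded DNA probe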). As to conditions: fluorescence interference counterscreen, HCV NS3 helicase assay; stronger effect = lower value. Background: Counterscreens check selectivity or assay interference.

Where “and” joins values, the source holds several entries; their conditions need not be identical. Identical values can stand only once. For some of these results: Potency and affinity values are given separately. Calls of active or inactive are those of the source.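 How the source made its calls, unless noted: active means thallium flux through the channel raised or lowered by more than 3 SD from vehicle-only wells, actives on both sides; inactive means the rest.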

Mitogen-activated protein kinase 7 (Homo sapiens), sequence (Q13164 whole entry, looked up, the tested form may be a part): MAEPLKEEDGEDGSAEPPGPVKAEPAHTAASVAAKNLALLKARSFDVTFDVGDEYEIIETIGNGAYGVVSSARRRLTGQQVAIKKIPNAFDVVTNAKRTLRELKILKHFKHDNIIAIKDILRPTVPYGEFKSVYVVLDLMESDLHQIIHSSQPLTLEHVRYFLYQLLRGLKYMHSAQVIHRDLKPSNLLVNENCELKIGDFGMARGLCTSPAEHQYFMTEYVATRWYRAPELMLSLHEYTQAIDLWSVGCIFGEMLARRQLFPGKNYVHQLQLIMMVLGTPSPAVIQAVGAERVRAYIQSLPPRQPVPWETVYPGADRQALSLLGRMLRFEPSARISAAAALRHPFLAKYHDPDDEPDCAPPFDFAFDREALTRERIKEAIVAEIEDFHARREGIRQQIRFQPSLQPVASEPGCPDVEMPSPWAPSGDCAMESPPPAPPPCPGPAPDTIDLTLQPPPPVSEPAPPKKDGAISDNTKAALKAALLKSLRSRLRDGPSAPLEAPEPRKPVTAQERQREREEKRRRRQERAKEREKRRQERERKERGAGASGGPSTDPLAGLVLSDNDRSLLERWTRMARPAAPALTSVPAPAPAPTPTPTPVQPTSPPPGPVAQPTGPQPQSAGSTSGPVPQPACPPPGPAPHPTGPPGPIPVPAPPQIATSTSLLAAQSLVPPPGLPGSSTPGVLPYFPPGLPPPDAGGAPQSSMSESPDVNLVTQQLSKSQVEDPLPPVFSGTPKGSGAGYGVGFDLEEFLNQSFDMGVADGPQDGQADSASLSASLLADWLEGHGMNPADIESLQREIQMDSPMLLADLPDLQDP

Take `O=C1C(CCS(=O)c2ccccc2)C(=O)N(c2ccccc2)N1c1ccccc1` (configuration not stated): the inhibition in assay [1] was 18.6%. This molecule yielded a score in [2] of 0.1. This molecule registered a rescue above control in [3] of -11.1. The cytochrome c release ratio in assay [4] was determined as 0.57. Also, in assay [5], the inhibition of aggregation came to 71.9%. Also, the glutamate uptake change in assay [6] is -6.33%. The molecule also came in with an aggregation suppression score in [7] of 0.341. In addition, the survival in [8] was 40.2 (inactive). In addition, the mean signal in assay [9] was 224 (inactive). For the same molecule, the luciferase signal in assay [10] was 104 AU (inactive). In addition, in assay [11], the z-score was -0.05 (inactive). Moreover, the log fold change Tl+ flux was 0.0129 (inactive) in the assay on R275C/beta1, -0.0044 (inactive) in the assay with R275C/beta2Delta, -0.0311 (inactive) with R275C/beta4 and 0.0214 (inactive) with R275C/Slo1WT/beta2.

Regarding `COc1ccc(OC)c(C(O)CNC(=O)CN)c1` (configuration not stated), the inhibition is -17.3% in [1], -2.27% (inactive) in assay [13] and -2.76% (inactive) in assay [14]. In addition, the score in [2] came out at 1.3. The molecule further had a rescue above control in [3] of -4.55. The cytochrome c release ratio in assay [4] came to 1.63. Besides, the inhibition of aggregation in assay [5] was 41.7%. Also, the glutamate uptake change in assay [6] was -11.6%. The aggregation suppression score in [7] amounted to 1.16. Also, the survival in [8] is 18.8 (inactive). Also, the fluorescence ratio in assay [12] is 1 (inactive); in assay [15] it was 1.02 (inactive). In addition, the mean signal in [9] is 239 (inactive). Further, in [10], the luciferase signal is 124 AU (inactive). Moreover, in assay [11], the z-score is 0.54 (inactive). The log fold change Tl+ flux was -0.0304 (inactive) in the assay with R275C/beta1, -0.0183 (inactive) in the assay on R275C/beta2Delta, 0.00841 (inactive) in the assay on R275C/beta4 and 0.0391 (inactive) in the assay with R275C/Slo1WT/beta2.

For the molecule `CC(=O)Nc1nnc(S(N)(=O)=O)s1`, the inhibition in [1] was 12.8%; in assay [13], -1.36% (inactive); in assay [14] it was -2% (inactive). Also, in [2], the score was 1.01. Further, the rescue above control in assay [3] came to 21.8. The cytochrome c release ratio in assay [4] was found to be 0.85. Also, the inhibition of aggregation in [5] is -6.35%. Besides, the glutamate uptake change in assay [6] was 5.19%. This molecule gave an aggregation suppression score in assay [7] of 1.12. For the same molecule, the survival in assay [8] was 10.5 (inactive). The fluorescence ratio in assay [12] is 1.01 (inactive); in assay [15] it was 0.98 (inactive). Further, the mean signal in assay [9] was 242 (inactive). Besides, the luciferase signal in [10] is 44 AU (inactive). Besides, the z-score in [11] is 0.625 (inactive) and 0.37 (inactive). Besides, the log fold change Tl+ flux with R275C/beta1 was -0.00169 (inactive); in the assay with R275C/beta2Delta, 0.0403 (inactive); with R275C/beta4, 0.00614 (inactive); in the assay with R275C/Slo1WT/beta2, 0.0491 (inactive).

As for `CCCCC1=NC2(CCCC2)C(=O)N1Cc1ccc(-c2ccccc2-c2nn[nH]n2)cc1`, the fluorescence ratio is 1.06 (inactive) in assay [12] and 1.03 (inactive) in [15]. The figures for the inhibition in [13] and in [14] were -3.56% (inactive) and 3.75% (inactive), respectively. For the same molecule, in assay [9], the mean signal is 269 (inactive). Further, the luciferase signal in assay [10] was 56 AU (inactive). Besides, the z-score in assay [11] was 1.65 (inactive). In addition, the log fold change Tl+ flux with R275C/beta1 was 0.109 (active); in the assay with R275C/beta2Delta, 0.104 (active); in the assay with R275C/beta4, 0.051 (inactive); in the assay with R275C/Slo1WT/beta2, 0.0476 (inactive).

For the molecule `CCCCNC(=O)NS(=O)(=O)c1ccc(C)cc1`, the inhibition in assay [1] is -1.59%; in [13] it was -5.91% (inactive); in [14], 1.05% (inactive). The score in assay [2] was determined as 1.02. The same molecule showed a rescue above control in assay [3] of -3.14. Also, in assay [4], the cytochrome c release ratio is 0.7. Further, the inhibition of aggregation in assay [5] came to 52.6%. In assay [6], the glutamate uptake change was -18.9%. The molecule further displayed an aggregation suppression score in [7] of 0.871. In addition, the survival in [8] is 25.3 (inactive). For the same molecule, the fluorescence ratio in assay [15] is 0.91 (inactive). The mean signal in assay [9] was 261 (inactive). In addition, the luciferase signal in assay [10] was 36 AU (inactive). Also, in [11], the z-score is 0.82 (inactive) and -0.58 (inactive) and 0.93 (inactive). For the same molecule, the log fold change Tl+ flux is -0.0147 (inactive) in the assay with R275C/beta1, 0.0266 (inactive) in the assay with R275C/beta2Delta, -0.00534 (inactive) with R275C/beta4 and -0.00827 (inactive) in the assay on R275C/Slo1WT/beta2.

By inhibition is commonly meant the relative decrease from the control value, in per cent.
